Results published in PubChem BioAssay (NCATS).
Where “and” joins values, the source holds several entries; their conditions need not be identical. Equal values may be shown once. Inconclusive results are not listed. Where a call stands in place of a potency, no number is given. Calls of active or inactive are those of the source. Unless noted, calls come from the whole dose curve; as a rule, active = well fitted curve in the direction sought with a large enough effect; inconclusive = small, poorly fitted or top-dose-only effect, or another doubt; inactive = no such curve, though single readings can be large; an effect the other way counts as inactive or inconclusive.

Tests used:
[1] = biological target: Peroxisome proliferator-activated receptor alpha (Homo sapiens) (UniProt Q07869); assay: qHTS assay for small molecule agonists of the peroxisome proliferator-activated receptor alpha (PPARalpha) signaling pathway (AID 651778); conditions: PathHunter PPARalpha complementation, chemiluminescence, 6 h; max response: stronger effect = higher value
Chain of Peroxisome proliferator-activated receptor alpha (Homo sapiens) (Q07869 whole entry, looked up): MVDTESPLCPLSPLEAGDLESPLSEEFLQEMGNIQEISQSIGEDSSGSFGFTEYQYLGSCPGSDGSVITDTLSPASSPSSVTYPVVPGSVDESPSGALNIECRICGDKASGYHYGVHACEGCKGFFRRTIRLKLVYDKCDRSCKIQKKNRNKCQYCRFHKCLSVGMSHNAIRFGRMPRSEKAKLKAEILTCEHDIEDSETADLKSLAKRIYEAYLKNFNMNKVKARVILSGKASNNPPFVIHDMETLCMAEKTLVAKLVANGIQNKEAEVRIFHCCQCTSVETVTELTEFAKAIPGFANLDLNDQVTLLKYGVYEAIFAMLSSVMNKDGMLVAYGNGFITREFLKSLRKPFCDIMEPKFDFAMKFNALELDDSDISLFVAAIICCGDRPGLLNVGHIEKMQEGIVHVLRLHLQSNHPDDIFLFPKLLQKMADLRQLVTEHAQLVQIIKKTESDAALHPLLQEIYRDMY
Procedure, shortened: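 Cells plated at 2,000/well and held overnight at 37 C, 5% CO2, then compound added by pin tool for 6 hr; after PathHunter detection reagent and 60 min at room temperature, chemiluminescence from enzyme complementation was read.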

[2] = biological target: Nuclear receptor ROR-gamma (Homo sapiens) (UniProt P51449); assay: qHTS assay for small molecule antagonists of the retinoid-related orphan receptor gamma (ROR-gamma) signaling pathway (AID 651802);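 note: CHO cells with doxycycline-induced ROR-gamma expression; nearly all actives have a fitted effect of over 60% in size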
Chain of Nuclear receptor ROR-gamma (Homo sapiens) (P51449 whole entry, looked up): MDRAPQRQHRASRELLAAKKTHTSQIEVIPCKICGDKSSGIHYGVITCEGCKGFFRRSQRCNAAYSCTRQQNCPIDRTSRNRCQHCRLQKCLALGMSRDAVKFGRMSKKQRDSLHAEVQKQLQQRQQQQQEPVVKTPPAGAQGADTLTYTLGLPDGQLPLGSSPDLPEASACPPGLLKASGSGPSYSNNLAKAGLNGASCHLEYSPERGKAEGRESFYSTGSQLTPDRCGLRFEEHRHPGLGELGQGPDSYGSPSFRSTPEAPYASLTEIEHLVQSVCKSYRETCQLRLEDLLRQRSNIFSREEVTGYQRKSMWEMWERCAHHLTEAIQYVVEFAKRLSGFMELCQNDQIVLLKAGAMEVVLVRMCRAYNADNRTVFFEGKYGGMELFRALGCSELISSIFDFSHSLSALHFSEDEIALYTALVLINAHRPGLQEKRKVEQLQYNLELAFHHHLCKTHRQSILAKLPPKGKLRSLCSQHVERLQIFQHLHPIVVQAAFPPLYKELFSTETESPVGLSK
Procedure, shortened: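 Steps: cells dispensed; compound or DMSO transferred by pin tool; doxycycline added to induce the ROR response element-driven luciferase; plates held 16hr at 37C; ONE-Glo added and luminescence measured.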

[3] = biological target: Arylsulfatase A (Homo sapiens) (UniProt P15289); assay: qHTS screen for enhancers of Arylsulfatase A (ASA1): LOPAC Validation Assay (AID 720538)
Chain of Arylsulfatase A (Homo sapiens) (P15289 whole entry, looked up): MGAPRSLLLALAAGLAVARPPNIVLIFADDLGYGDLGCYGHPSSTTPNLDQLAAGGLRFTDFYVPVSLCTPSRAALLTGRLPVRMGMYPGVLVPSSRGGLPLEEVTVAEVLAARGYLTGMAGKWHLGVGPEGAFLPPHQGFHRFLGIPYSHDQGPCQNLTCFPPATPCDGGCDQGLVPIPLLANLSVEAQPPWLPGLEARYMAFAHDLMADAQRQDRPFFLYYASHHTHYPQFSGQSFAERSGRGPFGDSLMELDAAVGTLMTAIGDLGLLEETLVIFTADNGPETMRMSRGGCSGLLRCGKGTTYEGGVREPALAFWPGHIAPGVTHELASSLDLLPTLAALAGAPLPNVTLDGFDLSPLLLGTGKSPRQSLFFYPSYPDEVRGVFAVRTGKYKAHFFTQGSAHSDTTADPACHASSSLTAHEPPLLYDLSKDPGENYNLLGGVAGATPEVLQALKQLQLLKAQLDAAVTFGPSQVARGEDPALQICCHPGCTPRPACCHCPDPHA
Procedure, shortened: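 SV40-transformed skin fibroblasts from an MLD patient (ASA-I179S) were treated with compounds for 48h at 37 degree C, then lysed with 0.5mM pNCS final substrate for 14h at room temperature; NaOH stop, fluorescence read (Ex=525 nm; Em=598 nm).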

[4] = qHTS for compounds that reverse cellular toxicity of Amyloid beta (A-beta) peptide in yeast: LOPAC Validation Assay (AID 720559)
Procedure, shortened: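 Yeast cells expressing toxic A-beta were combined with pinned compounds in growth medium and incubated 48 hr at 30 C. Growth was read as absorbance at 600 nm and normalized to DMSO and to an equimolar FeCl3/clioquinol positive control.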

[5] = qHTS for Activators of Parkin Expression: LOPAC Validation Assay (NLuc Reporter) (AID 720572)
Procedure, shortened: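 Cells harboring the Parkin-promoter coincidence reporter were treated for 24 h at seven concentrations. NLuc output was measured sequentially after the FLuc channel and scaled between DMSO and positive control values.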

[6] = qHTS for Activators of Parkin Expression: LOPAC Validation Assay (FLuc Reporter) (AID 720573)
Procedure, shortened: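 Neuronal cell line stably carrying FLuc/NLuc coincidence reporter under Parkin promoter; cells plated 24 h, then compounds added in 7-point dose response for 24 h at 37 C. FLuc luminescence read; normalized to DMSO and positive control (100%).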

[7] = qHTS assay for small molecule agonists of the antioxidant response element (ARE) signaling pathway measured by Nrf2-dependant transcriptional activity (AID 720636; active = well fitted curve in the direction sought with a large enough effect in the repeat runs; an effect the other way counts as inactive or inconclusive;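 note: HepG2 cells with an ARE-driven luciferase reporter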)
Procedure, shortened: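 Attachment 6 hr at 37 C, then compound versus DMSO vehicle for 16 hr in ARE-luc HepG2 cells (1% dialyzed FBS); luminescence recorded 30 min after ONE-Glo addition at room temperature.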

[8] = qHTS assay for small molecule antagonists of the retinoid-related orphan receptor gamma (ROR-gamma) signaling pathway - cell viability counter screen (AID 720652; active = well fitted curve in the direction sought with a large enough effect in the repeat runs; an effect the other way counts as inactive or inconclusive;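 note: CHO reporter cells with doxycycline-induced ROR-gamma expression; compound exposure lasted 16 hr before ATP read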)
Procedure, shortened: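 Steps: seed CHO cells bearing TET-inducible ROR and ROR response element-luciferase; rest 5 hr at 37 C; add compound, then doxycycline; incubate 16 hr; add CellTiter-Glo and read luminescence as ATP-based viability.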

[9] = qHTS assay for small molecule agonists of the antioxidant response element (ARE) signaling pathway measured by Nrf2-dependant transcriptional activity - cell viability counter screen (AID 720653; active = well fitted curve in the direction sought with a large enough effect in the repeat runs; an effect the other way counts as inactive or inconclusive); conditions: ARE-bla HepG2 viability, CellTiter-Glo ATP luminescence, 16 h; max response: stronger effect = lower value
Procedure, shortened: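 ARE-bla HepG2 cells (2,000/well) rested 5 hrs at 37C/5% CO2, then exposed to compounds in DMSO for 16 hrs. Viability was read in the same wells as intracellular ATP by luminescence, 30 min at room temperature after reagent addition.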

[10] = biological target: T1, Hexokinase-4 (Homo sapiens) + Glucokinase regulatory protein (Homo sapiens) (UniProt P35557+Q14397); assay: qHTS assay for inhibitors of recombinant human GCK-GKRP interaction: Diaphorase-coupled assay (AID 743205)
T1 sequence (P35557 whole entry, looked up): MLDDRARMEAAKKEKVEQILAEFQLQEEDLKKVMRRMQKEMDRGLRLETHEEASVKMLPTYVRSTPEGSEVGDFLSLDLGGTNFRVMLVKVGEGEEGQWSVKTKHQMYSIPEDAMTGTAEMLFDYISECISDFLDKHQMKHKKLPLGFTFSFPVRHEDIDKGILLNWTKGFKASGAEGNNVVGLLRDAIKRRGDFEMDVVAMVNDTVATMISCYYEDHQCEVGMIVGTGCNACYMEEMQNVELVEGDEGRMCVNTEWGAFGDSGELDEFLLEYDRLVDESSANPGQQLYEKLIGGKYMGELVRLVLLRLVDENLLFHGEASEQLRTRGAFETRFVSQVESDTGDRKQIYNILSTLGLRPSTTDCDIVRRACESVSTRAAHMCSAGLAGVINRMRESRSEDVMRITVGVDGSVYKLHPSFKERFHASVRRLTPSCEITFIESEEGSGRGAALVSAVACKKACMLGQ
T1 sequence (Q14397 whole entry, looked up): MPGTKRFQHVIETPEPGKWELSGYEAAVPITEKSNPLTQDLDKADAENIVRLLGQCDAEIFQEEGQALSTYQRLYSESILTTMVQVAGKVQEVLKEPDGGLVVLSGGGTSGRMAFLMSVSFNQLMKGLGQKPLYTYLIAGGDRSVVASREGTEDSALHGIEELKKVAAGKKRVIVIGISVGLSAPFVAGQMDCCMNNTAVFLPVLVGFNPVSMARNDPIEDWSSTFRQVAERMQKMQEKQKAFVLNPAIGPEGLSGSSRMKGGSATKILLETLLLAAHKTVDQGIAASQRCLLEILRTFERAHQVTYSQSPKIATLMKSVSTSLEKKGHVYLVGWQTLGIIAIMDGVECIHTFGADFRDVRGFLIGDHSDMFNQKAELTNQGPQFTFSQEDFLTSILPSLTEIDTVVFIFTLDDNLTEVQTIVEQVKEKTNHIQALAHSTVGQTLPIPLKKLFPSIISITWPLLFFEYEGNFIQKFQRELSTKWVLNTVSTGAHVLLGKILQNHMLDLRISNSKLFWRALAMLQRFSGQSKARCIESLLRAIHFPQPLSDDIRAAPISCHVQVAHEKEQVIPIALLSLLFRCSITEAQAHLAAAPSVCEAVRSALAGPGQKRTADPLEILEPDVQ
Procedure, shortened: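 GST-GCK (10 nM) with FLAG-GKRP (10 nM), 5 mM glucose and 0.4 mM ATP in pH 7.6 Hepes; compounds preincubated 20 min with substrate. G6PDH/diaphorase coupling converts resazurin to resorufin, read kinetically (ex 525/em 590 nm) for 30 min.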

[11] = biological target: T1, Hexokinase-4 (Homo sapiens) + Glucokinase regulatory protein (Homo sapiens); assay: qHTS assay for inhibitors of recombinant human GCK-GKRP interaction: ADP-Glo assay (AID 743206)
Procedure, shortened: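 Pin-transferred compounds meet a 15 nM GST-GCK/15 nM FLAG-GKRP/2 uM S6P mix (dispense concentrations). ATP is then added to 0.4 mM final with 5 mM glucose, and the reaction runs 60 min at room temperature. ADP is quantified luminescently.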

[12] = biological target: T1, Hexokinase-4 (Homo sapiens) + Glucokinase regulatory protein (Homo sapiens); assay: qHTS assay for inhibitors of recombinant human GCK-GKRP interaction: HTRF assay (AID 743207)
Procedure, shortened: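 GST-GCK and FLAG-GKRP (5 nM each) were combined with 2 uM S6P in pH 7.1 Hepes/MgCl2/KCl/DTT buffer, then compound and anti-FLAG XL665/anti-GST K antibodies were added. After 60 min at room temperature, HTRF 665/615 nm emission was read.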

[13] = qHTS Assay for Identifying Gametocytocidal Compounds (AID 743244);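 note: actives lower the fluorescent signal which means gametocytes are killed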; conditions: P. falciparum 3D7 stage III-V gametocytes, alamarBlue, 72 h; max response: stronger effect = lower value
Procedure, shortened: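 Using 20,000 stage III–V 3D7 gametocytes per well, compounds were incubated 72 h under 37 °C/5% CO2. Viability was then assessed by 24 h alamarBlue reduction, measured fluorometrically at 525/598 nm.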

[14] = qHTS assay for cell viability of HEK293 cells (AID 743288); conditions: ATP luminescence (CellTiter-Glo), 18 h; max response: stronger effect = lower value; note: nearly all actives have a fitted effect of over 50% in size
Procedure, shortened: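 After 18 h compound exposure at 37 C, parental HEK293 cells (2,000/well) are lysed with CellTiter-Glo and luminescence is read following 30 min at room temperature.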

[15] = qHTS assay for cell viability of the p53RE-bla HCT-116 cell line (AID 743292); note: nearly all actives have a fitted effect of over 55% in size
Procedure, shortened: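 Compound-exposed HCT-116 (p53RE-bla) cells, 4,000 per well, were kept 16 h at 37 C following a 5 h preincubation. Cell number was estimated from total ATP by CellTiter-Glo luminescence read after 30 min at room temperature.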

[16] = qHTS assay for environmental chemicals that activate the Aryl hydrocarbon Receptor (AhR) signaling pathway (AID 651777); conditions: 1A2-DRE human hepatoma cells, luciferase, 24 h; activation: stronger effect = higher value; note: nearly all actives have a fitted effect of over 15% in size
Procedure, shortened: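 Concentration–response screening used 1,200 1A2-DRE cells per well, 24 hr compound exposure (37 C, 5% CO2), and One-Glo luminescence as the AhR-driven CYP1A2 reporter signal.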

[17] = biological target: Tyrosine-protein kinase Yes (Homo sapiens) (UniProt P07947); assay: qHTS for small molecule inhibitors of Yes1 kinase: Primary Screen (AID 686947); note: nearly all actives have a fitted effect of over 60% in size
Chain of Tyrosine-protein kinase Yes (Homo sapiens) (P07947 whole entry, looked up): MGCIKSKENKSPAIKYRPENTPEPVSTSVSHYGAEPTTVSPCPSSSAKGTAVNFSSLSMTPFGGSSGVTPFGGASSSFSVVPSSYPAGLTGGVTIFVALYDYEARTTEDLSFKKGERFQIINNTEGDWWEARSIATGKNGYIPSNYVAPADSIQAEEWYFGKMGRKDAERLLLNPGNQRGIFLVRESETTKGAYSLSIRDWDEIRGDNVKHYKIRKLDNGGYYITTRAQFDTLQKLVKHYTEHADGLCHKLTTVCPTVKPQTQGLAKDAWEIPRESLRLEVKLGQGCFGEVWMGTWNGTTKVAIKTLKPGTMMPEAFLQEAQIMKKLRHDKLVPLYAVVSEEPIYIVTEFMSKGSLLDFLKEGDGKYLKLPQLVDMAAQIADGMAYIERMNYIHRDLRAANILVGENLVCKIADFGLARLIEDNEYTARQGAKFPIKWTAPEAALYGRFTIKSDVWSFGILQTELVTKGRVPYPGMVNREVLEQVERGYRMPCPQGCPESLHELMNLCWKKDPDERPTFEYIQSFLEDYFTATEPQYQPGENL
Procedure, shortened: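 ADP-Glo luminescence reports ADP formed by 4 nM Yes1 phosphorylating poly(E4Y) (0.3 mg/mL) with 0.1 mM ATP for 60 min at room temperature, following 20 min compound preincubation; normalised between DMSO wells with and without enzyme.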

[18] = qHTS for small molecule inhibitors of Yes1 kinase: Counter Assay (AID 686950);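 note: no kinase present so only ADP-Glo detection of a fixed ADP amount is tested; luminescence from ADP-Glo reporting ADP in a fixed ATP and ADP mixture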
Procedure, shortened: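 Measuring interference with ADP-Glo, the assay ran 60 min at room temperature on an ATP/ADP mix lacking enzyme. Values were normalized to ATP-plus-ADP (maximum) and ATP-only (minimum) DMSO controls.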

[19] = qHTS profiling for inhibitors of Plasmodium falciparum (3D7) proliferation (AID 743322);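 note: infected erythrocytes exposed to compound for 72 h before lysis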; conditions: P. falciparum 3D7 proliferation
Procedure, shortened: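 Parasite DNA was quantified by SYBR Green I fluorescence (ex 485, em 535 nm) after overnight lysis in saponin/Triton buffer at room temperature. Cultures at 0.3% parasitemia and 2.5% hematocrit were first exposed to compound for 72 h at 37 C; signals were normalised to artemisinin (0.29 uM) and vehicle wells.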

Structure (SMILES)	max response [1]	Potency [2]	Potency [3]	outcome [4]	outcome [5]	Potency [6]	outcome [7]	Potency [8]	max response [9]	Potency [10]	Potency [11]	Potency [12]	max response [13]	max response [14]	Potency [15]	activation [16]	Potency [17]	outcome [18]	remaining parasite growth % (stronger effect = lower value) ([19]; at 28.7 µM (top of the series))	remaining parasite growth % (stronger effect = lower value) ([19]; at 57.5 µM (top of the series))
Nc1ccn([C@H]2CC[C@@H](CO)O2)c(=O)n1	-1.99% (inactive) and 0.814% (inactive)	inactive	inactive	inactive	inactive	inactive	inactive	inactive	-1.33% (inactive) and -0.56% (inactive)	inactive	inactive	inactive	-9.19% (inactive) and 7.53% (inactive)	3.55% (inactive) and 2.55% (inactive)	inactive	–	–	–	–	–
CC(C)Cc1ccc(C(C)C(=O)O)cc1 (stereo not drawn)	-0.128% (inactive)	–	inactive	inactive	inactive	inactive	inactive	–	3.8% (inactive)	inactive	inactive	inactive	19.9% (inactive) and 9.6% (inactive)	-10% (inactive)	inactive	-1.21% (inactive)	–	–	–	–
C[C@](N)(Cc1ccc(O)c(O)c1)C(=O)O	-1.06% (inactive)	–	–	inactive	inactive	inactive	inactive	–	-0.408% (inactive)	inactive	inactive	inactive	9.51% (inactive)	-5.13% (inactive)	inactive	-1.04% (inactive)	–	–	–	–
NS(=O)(=O)c1cc2c(cc1Cl)NCNS2(=O)=O	-0.533% (inactive) and -1.17% (inactive)	inactive	inactive	inactive	inactive	inactive	inactive	inactive	0.152% (inactive) and 15.5% (inactive)	inactive	inactive	inactive	6.34% (inactive) and 16.2% (inactive)	-3.61% (inactive) and 2.79% (inactive)	inactive	0.0029% (inactive) and 2.21% (inactive)	–	–	–	–
Cn1c(=O)c2[nH]cnc2n(C)c1=O	-1.61% (inactive)	–	–	inactive	inactive	inactive	inactive	inactive	0.323% (inactive)	inactive	inactive	inactive	2.17% (inactive) and 13.8% (inactive)	2.06% (inactive)	inactive	3.65% (inactive)	–	–	–	–
Cc1ccc(-c2cc(C(F)(F)F)nn2-c2ccc(S(N)(=O)=O)cc2)cc1	3.54% (inactive)	–	–	–	–	–	inactive	–	-0.182% (inactive)	–	–	–	2.3% (inactive) and -2.23% (inactive)	-4.48% (inactive)	inactive	-1.91% (inactive)	inactive	inactive	17.6%	11.7%
